Structures are written as SMILES. Unmarked numbers belong to inactive results.

In one assay the test system is Pectobacterium parmentieri SCC3193. The assay is described as follows: DuctApe activity index (growth/respiration on compound as sole nutrient source, blank-subtracted) (activity index (0-3)); higher = stronger utilization of the compound, active = 3 or more. As to conditions: nutrient role (plate category): carbon. As for the experimental part: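 Biolog Phenotype Microarray plates PM1, PM2A (carbon), PM3 (nitrogen) and PM4 (phosphorus/sulfur) inoculated with P. parmentieri SCC3193 in M9-C minimal salts medium with Biolog dye A, and read in the OmniLog for 46 h. Each well was tested in triplicate and the experiment was run twice. DuctApe computed a blank-subtracted activity index (AV, 0-3) from the mean curves; growth is positive at AV >= 3 and negative at AV <= 2.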
On to `NCCc1ccc(O)cc1` [Tyramine], for which the DuctApe activity index is 0.
`O=C(O)CCCO` [g-Hydroxybutyric acid]: the DuctApe activity index was 0.
As for `O=C(O)CC(Br)C(=O)O` (centres undefined) [Bromosuccinic acid], the DuctApe activity index was 3 (active).
Same read-out and setting: as for `NCC(O)c1ccc(O)cc1` (racemic) [D,L-Octopamine], the figure is 0; as for `N#C[C@H](O[C@@H]1O[C@H](CO[C@@H]2O[C@H](CO)[C@@H](O)[C@H](O)[C@H]2O)[C@@H](O)[C@H](O)[C@H]1O)c1ccccc1` [Amygdalin], 0; as for `NCCc1ccccc1` [Phenylethylamine], 0.

The same assay, now with this note: nutrient role (plate category): nitrogen.
As to `NCCc1ccc(O)cc1` [Tyramine], the DuctApe activity index is 0.
Turning to `O=[N+]([O-])O` [Nitrate], the DuctApe activity index was 0.
For `CN` [Methylamine], the DuctApe activity index is 0.
With `O=C1NC(=O)C(=O)C(=O)N1` [Alloxan], the DuctApe activity index was 0.
The same measure, in the same setting: then `NCCc1ccccc1` [b-Phenylethylamine], with 0; and `CCN` [Ethylamine], with 0.

The same assay, now with this note: nutrient role (plate category): phosphate & sulphur.
Turning to `OP(O)(=S)S` [Dithiophosphate], the DuctApe activity index was 1.5.
With `CCSCCC(N)C(=O)O` (racemic) [DL-Ethionine], the DuctApe activity index is 0.
On to `OP(O)(O)=S` [Thiophosphate], for which the DuctApe activity index is 1.5.
On the same count and under the same terms, then `CCOP(=O)(OCC)OCC` [Triethyl Phosphate], with 0.
Take `CN(CC(=O)O)C(=N)NP(=O)(O)O` [Phosphocreatine]: the DuctApe activity index was 2.
Regarding `O=PO` [Hypophosphite], the DuctApe activity index was 0.
`NCCP(=O)(O)O` [2-Aminoethyl Phosphonic acid]: the DuctApe activity index was 0.
